Screening data: PubChem BioAssay, National Center for Advancing Translational Sciences (NCATS)
Compounds with a hit are over-represented: about 8.9% of the library has one in this group of screens.
KB-V1 cytotox: kills drug-selected multidrug resistant KB-V1 cells | KB-V1 MDR cells viability, CellTiter-Glo, 72 h | Potency, µM (top dose mostly 46.1 µM), hits mostly cytotoxic | hit rate 3.4% among 400,000 | AID 1347076; further: potency means the concentration at half of the fitted maximal effect; on the % scale 0 is the no-effect control and ±100 the full control effect; nearly all actives have a fitted effect of over 60% in size
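KB-V1 MDR subline cells in DMEM (phenol-red free, 10% FBS) exposed to compounds in qHTS concentration series for 72 h at 37 degrees C. Viability read by CellTiter-Glo luminescence; concentration-effect curves fitted after normalization and correction.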
SW480 rerep: DNA re-replication induction in SW480 cells | SW480 DNA re-replication, Hoechst DNA content imaging, 48 h | Potency, µM (titrated, usually from 46.1 µM), without a hit: at the highest dose re-replication activation, actives largely listed as activators | hit rate 1.8% among 340,000; further: potency means the concentration at half of the fitted maximal effect; % of control where 0% means no effect; nearly all actives have a fitted effect of over 55% in size
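Image-based DNA-content assay: after two days of treatment, nuclei were labelled with the DNA dye Hoechst and imaged, and hits were compounds raising the count of nuclei showing high fluorescence intensity.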
D3 ag: agonists of human D3 dopamine receptor; P35462; D3R DiscoveRx beta-arrestin cells, luminescence, 90 min; max activation, %; hit rate 0.58% among 410,000; in the data active means max activation above about 30%; further: 0% is about no effect
Target sequence (P35462 whole entry, looked up): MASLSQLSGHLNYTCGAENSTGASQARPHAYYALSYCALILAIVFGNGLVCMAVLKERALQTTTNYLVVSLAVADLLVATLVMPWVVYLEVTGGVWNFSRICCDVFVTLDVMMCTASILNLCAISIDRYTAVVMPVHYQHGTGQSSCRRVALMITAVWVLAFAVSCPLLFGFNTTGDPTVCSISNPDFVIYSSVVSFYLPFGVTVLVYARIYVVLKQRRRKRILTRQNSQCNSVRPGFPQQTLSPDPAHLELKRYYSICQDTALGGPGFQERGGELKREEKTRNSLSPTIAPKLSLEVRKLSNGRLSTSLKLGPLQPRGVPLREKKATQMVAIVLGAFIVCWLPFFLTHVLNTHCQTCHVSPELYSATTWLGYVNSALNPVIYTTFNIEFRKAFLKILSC
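Cells at 1500/well, incubated overnight, then treated with pinned compounds (dopamine as control) for 90 min at 37 degrees C. DiscoveRx reagent added for 30 - 60 minutes at room temperature; luminescence read.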
MCF10A rereplic: induces DNA re-replication in MCF 10a normal breast cells; hit rate 2.9% among 350,000; MCF 10A DNA re-replication, Hoechst nuclear intensity, 48 h; Potency, µM (highest dose often 46.1 µM), without a hit: at the top dose activity, positive = re-replication, most hits filed as activators; further: potency means the concentration at half of the fitted maximal effect; % of control where 0% means no effect; nearly all actives have a fitted effect of over 50% in size
D3 antag: blocks the human D3 dopamine receptor; hit rate 2.5% among 360,000; D3R cells, DiscoveRx beta-arrestin luminescence, antagonist mode; stronger effect = lower value; P35462; max response, negative = inhibition, %; in the data active means max response below about -50%; inconclusive means no clear call, values can overlap the other calls; further: on the % scale 0 is the no-effect control and ±100 the full control effect
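Cells expressing the human receptor were seeded at 1500 cells/well, incubated overnight at 37 degrees C in 5% CO2, then exposed to library compounds with dopamine controls for 90 minutes at 37 degrees C before luminescent detection.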
KB-3-1 cytotox: KB-3-1 parental cell cytotoxicity | KB-3-1 viability, CellTiter-Glo ATP luminescence, 72 h | Potency, µM (highest dose often 46.1 µM), usual class: cytotoxic | hit rate 1.4% among 400,000 | AID 1347075; further: potency means the concentration at half of the fitted maximal effect; on the % scale 0 is the no-effect control and ±100 the full control effect; nearly all actives have a fitted effect of over 60% in size
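72 h, 37 °C compound treatment of KB-3-1 parental cells; CellTiter-Glo added, 10 min, luminescence read. Data corrected against DMSO-only plates and normalized before curve fitting.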
* = called active by the depositor; i = inactive; u = inconclusive; x = not tested or not shown; ! = a repeat was not active; [ ] = dose if it differs, or a comment. Unless noted, the call rests on the fitted dose curve; in most records, active means well fitted curve in the direction sought with a large enough effect; inconclusive means small, poorly fitted or top-dose-only effect, or another doubt; inactive means no such curve, though single readings can be large; an effect the other way counts as inactive or inconclusive.

SMILES | KB-V1 cytotox | SW480 rerep | D3 ag | MCF10A rereplic | D3 antag | KB-3-1 cytotox
COCCOC(=O)c1c(N)n(Cc2ccc(OC)cc2)c2nc3ccccc3nc12 | i | 20.2% | 1.3 | 5.1% | 5.8 | i
OCCO | i | -47.8% | -5.7 | -6.4% | 27.3 | i
CS(=O)(=O)c1ccc(C2=C(CNC(=O)c3ccc([N+](=O)[O-])cc3)[C@H]3CC[C@@H](C2)N3Cc2ccccc2)cc1 | i | x | -7.5 | x | -85.7* | i
Nc1ncnc2c1ncn2[C@@H]1O[C@@H]2COP(O)(=S)O[C@H]2[C@H]1O (some centres not stated) | i | x | x | x | x | i
O=[N+]([O-])c1ccc2c(c1)C(c1ccccc1)=NCCN2 | u | 5.4% | -11.5 | 3.2% | 2.3 | i
CCCOC(=O)c1ccc(-[n+]2c(-c3ccccc3)cc(-c3ccccc3)cc2-c2ccccc2)cc1 | i | 17.4% | 15.6 | u | 80.7 | 16.4µM*
CCCNC(=O)c1c(N)n(Cc2ccco2)c2nc3ccccc3nc12 | i | u | 11.0 | 2.06µM* | -5.0 | i
CNc1ccc2oc(C[C@H]3O[C@@]4(CC[C@H]3C)O[C@H]([C@H](C)C(=O)c3ccc[nH]3)[C@H](C)C[C@H]4C)nc2c1C(=O)O | 3.66µM* | u | -62.6 | 4.61µM* | u | 4.11µM*
COc1ccc(OC)c([C@@H](O)[C@H](C)N)c1 | x | x | -7.7 | x | x | x
Clc1ccccc1NC1=NCCCS1 | i | -7.7% | 5.4 | u | 4.7 | i
CN[C@@H](C)Cc1ccccc1 | x | x | 1.0 | x | x | x
CC(=O)O[C@@]12CO[C@@H]1C[C@H](O)[C@@]1(C)C(=O)[C@H](O)C3=C(C)[C@@H](OC(=O)[C@H](O)[C@@H](NC(=O)c4ccccc4)c4ccccc4)C[C@@](O)([C@@H](OC(=O)c4ccccc4)C12)C3(C)C (some centres not stated) | 8.2µM* | 2.59µM* | 2.0 | u | 11.2 | 0.0073µM*
CN1C[C@H](C(=O)N[C@]2(C)O[C@@]3(O)[C@@H]4CCCN4C(=O)[C@H](Cc4ccccc4)N3C2=O)C=C2c3cccc4[nH]cc(c34)C[C@H]21 | x | 14.7% | -10.9 | -9.3% | x | x
Cc1cccc(C)c1NC(=O)CN1CCCC1=O | x | x | -11.3 | x | x | x
CN1c2ccccc2C(NCCCCCCC(=O)O)c2ccc(Cl)cc2S1(=O)=O (configuration not stated) | x | 2.0% | 8.7 | 0.3% | x | x
Cc1c(Cl)cccc1NC(=O)CN1C(=O)C(C)N=C(c2ccccc2)c2ccccc21 (configuration not stated) | i | x | 7.5 | x | x | i
COc1ccc2c(C(=O)c3ccc(Cl)cc3)c(C)n(CC(=O)O)c2c1 | x | x | 10.4 | x | x | x
O=C(CSc1nnc(NC(=O)c2ccccc2F)s1)NCc1ccc(F)cc1 | i | u | 8.1 | 6.4% | 4.4 | i
COCCOC(=O)c1c(N)n(Cc2ccco2)c2nc3ccccc3nc12 | i | -0.3% | -2.9 | -2.1% | 10.0 | i
Cc1nccn1-c1c([N+](=O)[O-])c(=O)n(C)c2ccccc12 | i | -2.4%[9.22 µM] | -0.7 | 10.3µM* | -29.2 | i
Cc1ccc(OCC(=O)Nc2ccc(Cl)cc2C(=O)c2ccccc2)cc1C | x | x | 8.1 | x | x | x
CCCCN1C(=O)NC(=O)C2(Cc3c(nc4c(C)cccn4c3=O)N3CCc4ccccc4C32)C1=O (configuration not stated) | 14.6µM* | u | 0.4 | u | 11.6 | i
O=C(Cc1ccccc1)N1CCN(CC2CC=CCC2)CC1 (configuration not stated) | u | 5.9% | -16.4 | -34.4% | -53.5* | i
C=CCNC(=O)c1c(N)n(CCN2CCOCC2)c2nc3ccccc3nc12 | i | 7.6% | 10.2 | 5.8µM* | 12.9 | i
N#Cc1cc2c(nc1SCC(=O)Nc1cccc(F)c1)C1CCN2CC1 | 10.3µM* | x | 4.9 | x | x | u
SMILES | KB-V1 cytotox | SW480 rerep | D3 ag | MCF10A rereplic | D3 antag | KB-3-1 cytotox
CC[C@@H](CO)NC(=O)[C@@H]1C=C2c3cccc4[nH]cc(c34)C[C@H]2N(C)C1 | i | 2.5% | 33.0* | 6.9% | -17.3 | i
CC1CCCN(CC(=O)N2CCCc3ccccc32)C1 (configuration not stated) | i | 5.2% | -35.4 | 1.4% | -57.4* | i
COc1ccc(-c2c3c(nc4sc5c(Cl)nc(C)nc5c24)CCC3)cc1 | u | -2.1% | 5.8 | u | 15.6 | 7.31µM*
Nc1c(C(=O)OCC2CCCO2)c2nc3ccccc3nc2n1Cc1cccs1 (configuration not stated) | i | 9.4% | 7.9 | u | 44.9 | u
Cc1nn(Cc2ccccc2)c(C)c1C(=O)OCC(=O)Nc1ccccc1SCC#N | 7.31µM* | -3.7% | -4.9 | -0.6% | -29.4 | i
CCN(CC)CCO[C@H]1CC[C@@]2(C)C(=CC[C@@H]3[C@H]2CC[C@]2(C)C(=O)CC[C@H]32)C1 | x | -4.4% | x | 12.2% | x | x
COc1cc(CC(C)N)cc2c1OCO2 (configuration not stated) | x | x | -6.7 | x | x | x
C/C(=N\Nc1ccccc1)c1c(O)[nH]c(=O)[nH]c1=O | i | 20.6µM* | -2.2 | u | -10.8 | u
CCC1OC(=O)CC(O)C(C)[C@@H](O[C@@H]2OC(C)[C@H](O[C@@H]3C[C@@](C)(O)C(O)C(C)O3)C(N(C)C)C2O)[C@H](CC=O)CC(C)C(=O)/C=C/C(C)=C/[C@@H]1COC1OC(C)C(O)C(OC)[C@@H]1OC (some centres not stated) | x | -6.2% | x | 1.9% | x | x
Cc1ccc(-c2cc(-c3ccccc3)cc(-c3ccccc3)[n+]2-c2ccc(C(=O)O)cc2)cc1 | i | u | 1.0 | -0.3% | 5.4 | i
CN1CC(C(=O)c2ccccc2)C(c2ccccc2)C1 (configuration not stated) | i | 9.8% | -33.2 | -10.2% | u | i
CCCCOC(=O)C1=C(N)OC2=C(C(=O)CCC2)[C@]12C(=O)N(C)c1ccccc12 | i | -0.5% | 8.1 | -3.0% | -53.7* | i
CCOC(=O)C1(CCOc2ccccc2)CCN(Cc2ccccc2OC)CC1 | i | 12.6% | -19.7 | 10.6% | u | i
O=C(Nc1ccc2c(c1)OCO2)c1cccn(Cc2ccccc2)c1=O | i | x | -2.5 | x | x | i
CCOC(=O)C1(c2ccccc2)CCN(CCC(=O)Nc2ccc(C(=O)OC)cc2)CC1 | i | 3.8% | -19.2 | u | -50.9* | i
CC(=O)O[C@H]1C(=O)[C@@]2(C)C([C@H](OC(=O)c3ccccc3)[C@]3(O)C[C@H](OC(=O)[C@H](O)[C@@H](NC(=O)Cc4ccccc4)c4ccccc4)C(C)=C1C3(C)C)[C@]1(OC(C)=O)CO[C@@H]1C[C@@H]2O (some centres not stated) | u | 4.61µM* | -9.3 | u | -50.4* | 0.0073µM*
COc1cccc(O)c1CN1CCCC(C(=O)c2sccc2C)C1 (configuration not stated) | u | u | -15.8 | 28.2%[9.22 µM] | u | i
Cc1ccc2c(c1)[C@H]1[C@H](CO2)[C@H](c2ccccc2)[C@]2(C)C(=O)N(CC3CCCO3)CC(=O)N12 (some centres not stated) | i | u | -9.8 | -3.7% | 0.7 | i
O=C(Nc1ccccc1)c1cccn(Cc2ccccc2)c1=O | u | -135.7% | 16.8 | 17.5% | 4.0 | u
NC(N)=NN=C(/C=C/c1ccc([N+](=O)[O-])o1)/C=C/c1ccc([N+](=O)[O-])o1 | x | u | -24.7 | u | x | x
